An excerpt weighted towards active compounds, which were near 5.4% of everything screened.
CtBP-E1A blk: qHTS Assay for Inhibitors of the CtBP/E1A Interaction; CtBP / adenovirus E1A interaction (AlphaScreen); AlphaScreen GST-E1A/His-CtBP binding, 1536-well; active compounds read low; activity change, % (test concentration not listed); 0.49% of 340,000 active; AID 651724, 2012; in the data active = activity change below about -65%; inconclusive = mostly about -30% to -63%; also: % is scaled to controls: 0 for no effect and ±100 for the full control effect
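In 5 uL wells, 23 nL compound meets equimolar GST-E1A and His-CtBP (5X stock 125 nM each) for 2 h, 37 °C. Beads (5X, 50 ug/mL) then 1 h, 37 °C, dark.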
RORg inh: qHTS for inhibitors of ROR gamma transcriptional activity. Drosophila S2 Gal4-RORgamma UAS-luciferase reporter, 20 h. AID 2551, 2010. Nuclear receptor ROR-gamma (Mus musculus), P51450. 5.4% of 310,000 active. Potency, µM (highest dose often 53.6 µM), without a hit: at the highest dose activity change, negative = inhibition, hits mostly inhibitors; also: potency is read from the fitted curve at half-maximal effect; % is scaled to controls: 0 for no effect and ±100 for the full control effect; nearly all actives have a fitted effect of over 60% in size
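Using a luciferase readout, inhibitors were identified by reduced reporter activity in Drosophila cells coexpressing a copper-inducible Gal4–ROR gamma fusion and UAS-driven Photinus luciferase, incubated 20 hr after 700 uM copper sulfate.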
Six1-Eya2 blk: qHTS Assay for Inhibitors of the Six1/Eya2 Interaction; AID 651725, 2012; 0.56% of 360,000 active; AlphaScreen GST-Six1/His-Eya2 binding, biochemical; active compounds read low; Homeobox protein SIX1 (Homo sapiens) + Protein phosphatase EYA2 (Homo sapiens), …; activity change, % (no concentration beside the values); in the data active = activity change below about -65%; inconclusive = mostly about -30% to -63%; also: % is scaled to controls: 0 for no effect and ±100 for the full control effect
Target sequence (O00167 whole entry, looked up): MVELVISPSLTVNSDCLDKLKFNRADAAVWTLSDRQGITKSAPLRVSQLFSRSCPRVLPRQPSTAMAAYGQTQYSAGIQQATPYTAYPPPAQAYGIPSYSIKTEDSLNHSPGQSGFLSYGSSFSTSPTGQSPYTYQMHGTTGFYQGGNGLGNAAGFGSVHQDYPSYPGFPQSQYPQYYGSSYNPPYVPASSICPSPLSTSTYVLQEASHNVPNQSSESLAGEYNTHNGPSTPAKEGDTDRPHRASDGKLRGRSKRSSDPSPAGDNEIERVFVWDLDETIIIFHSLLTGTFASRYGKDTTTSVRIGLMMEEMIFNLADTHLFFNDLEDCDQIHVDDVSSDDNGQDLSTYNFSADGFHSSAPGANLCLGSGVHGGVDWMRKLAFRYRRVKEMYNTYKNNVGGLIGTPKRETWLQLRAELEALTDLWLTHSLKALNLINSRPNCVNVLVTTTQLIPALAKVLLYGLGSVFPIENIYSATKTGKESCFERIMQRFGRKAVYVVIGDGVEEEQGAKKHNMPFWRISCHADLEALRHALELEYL
Target sequence (Q15475 whole entry, looked up): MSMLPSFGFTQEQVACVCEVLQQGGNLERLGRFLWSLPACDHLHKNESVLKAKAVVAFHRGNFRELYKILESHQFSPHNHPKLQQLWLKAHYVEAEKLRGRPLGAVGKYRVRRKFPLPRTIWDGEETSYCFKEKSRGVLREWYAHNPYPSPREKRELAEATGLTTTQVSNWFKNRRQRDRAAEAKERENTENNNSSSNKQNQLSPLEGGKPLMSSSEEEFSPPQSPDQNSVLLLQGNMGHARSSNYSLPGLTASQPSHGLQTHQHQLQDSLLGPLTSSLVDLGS
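AlphaScreen with GST-Six1 and His-Eya2 (5X mix: 250 nM and 500 nM), glutathione donor and nickel acceptor beads; buffer 50 mM Tris pH 8.0, 300 mM NaCl, 1 mM TCEP; 1 h at 37 C in the dark.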
p53 reactivator: qHTS assay for re-activators of p53 using a Luc reporter | 0.063% of 320,000 active | H1299 p53-A138V BP100-luciferase reporter, luminescence, 24 h | Potency, µM (doses to about 92.2 µM), without a hit: at the top dose activity change, positive = activation, usual class: activators; also: potency is read from the fitted curve at half-maximal effect; % of control where 0% means no effect; nearly all actives have a fitted effect of over 45% in size
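p53-null H1299 cells stably carrying temperature-sensitive p53-A138V and a BP100-luciferase reporter were pinned with compounds (4-point, 1:5 series) and held 24 hrs at 37 deg C. Luminescence was read 10 min after detection reagent.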
VP16 counter: VP16 counterscreen qHTS for inhibitors of ROR gamma transcriptional activity; 3.5% of 310,000 active; AID 2546, 2010; Drosophila S2 Gal4-VP16 UAS-luciferase, luminescence, 20 h; Potency, µM (top dose mostly 53.6 µM), without a hit: at the highest dose activity, negative = inhibition, most hits filed as inhibitors;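 also: Gal4-VP16 expression switched on by copper sulfate through the metallothionein promoter; potency is read from the fitted curve at half-maximal effect; % is scaled to controls: 0 for no effect and ±100 for the full control effect; nearly all actives have a fitted effect of over 50% in size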
The depositor's hits bear a star; ? = inconclusive; · = not tested or not shown; [ ] = dose if it differs, or a comment. Unless noted, calls follow the shape of the dose curve; as a rule, active = well fitted curve in the direction sought with a large enough effect; inconclusive = small, poorly fitted or top-dose-only effect, or another doubt; inactive = no such curve, though single readings can be large; an effect the other way counts as inactive or inconclusive.

SMILES	CtBP-E1A blk	RORg inh	Six1-Eya2 blk	p53 reactivator	VP16 counter
Cn1ccnc1SCC(=O)N(C1CCCCC1)C1CCCCC1	-3.9	11.2µM*	-1.8	-5.7%	?
O=C(NC(=S)NCc1ccccc1)c1cccc([N+](=O)[O-])c1	·	6.31µM*	-24.0	·	5.62µM*
COc1ccccc1C(=O)NC(=S)N1CCCc2ccccc21	-24.9	7.94µM*	-20.5	12.6%	?
Cc1ccc(S(=O)(=O)N2CCOCC2)cc1C(=O)Nc1nc(-c2ccccn2)cs1	3.4	·	-84.6*	?	·
Cc1noc(C)c1-c1cc(N(C)Cc2ccco2)ncn1	·	-17.5%	·	·	22.4%
O=C(/C=C/c1cn(-c2ccccc2)nc1-c1cccs1)NCCN1CCOCC1	?	31.8%	?	?	-0.6%
CCc1nnc(NC(=O)c2ccc(S(=O)(=O)N3CCc4ccccc4C3)cc2)s1	0.7	-13.3%	2.9	1.9%	-6.8%
CCc1cccc(C)c1NC(=O)CN(C)S(=O)(=O)c1ccc(-c2ccc(=O)[nH]n2)s1	0.0	-0.8%	2.1	-11.3%	-2.5%
CCOc1cc(NC(=S)NCC2CCCO2)c(OCC)cc1NC(=O)CC(C)C (configuration not stated)	3.8	11.2µM*	7.8	7.3%	-13.3%
COc1ccc(S(=O)(=O)N(C)c2ccc(C(=O)Nc3c(C)n(C)n(-c4ccccc4)c3=O)cc2)cc1	4.0	2.1%	-0.9	-3.4%	-7.3%
Cc1csc(N/N=C/c2ccc([N+](=O)[O-])cc2)n1	-5.6	-52.0%	-12.5	11.4%	-23.8%
Cc1ccccc1NC(=S)NCc1cccs1	2.5	?	5.9	0.1%	?
CCN(CC)c1ccc2c(c1)CCCN2	·	2.82µM*	·	?	?
Cc1cc(Nc2ncc(Cl)cc2Cl)n[nH]1	-3.1	11.2µM*	-2.5	5.2%	-12.6%
O=S(=O)(c1ccc2c(c1)CCCN2)N1CCCC1	0.2	·	0.9	?	·
O=C(CN1C(=O)CCC1=O)Nc1nc(-c2ccccn2)cs1	?	-18.0%	-87.6*	-1.3%	-13.8%
c1ccc(-c2nc(N3CCCCCC3)c3ccccc3n2)nc1	-72.8*	1.12µM*	-75.2*	-12.5%	2.51µM*
CNC(=S)NNc1nncc2ccccc12	6.1	5.01µM*	15.2	13.1%	4.47µM*
Cc1nn(-c2ccccc2)c2sc(C(=O)NNC(=O)COc3cccc4ccccc34)cc12	4.0	8.91µM*	4.5	-8.0%	?
Clc1cnccn1	·	4.9%[16.9 µM]	·	·	-9.3%[17 µM]
O=c1oc2ccccc2cc1-c1cn2cccnc2n1	-7.5	?	-2.8	?	?
O=C(O)CCCNC(=O)OCc1ccccc1	4.2	?	28.8	-6.8%	6.31µM*
O=C(NNC(=S)Nc1ccc(Br)cc1)c1cccnc1	2.7	10µM*	-6.0	3.4%	?
O=C(c1ccccc1)c1c2c(cc3sc4ccccc4[n+]13)-c1cccc3cccc-2c13	0.0	?	-6.5	14.1%	10µM*
C/C(=N/NC(N)=S)c1ccccc1[N+](=O)[O-]	2.4	7.08µM*	2.5	-7.4%	?
SMILES	CtBP-E1A blk	RORg inh	Six1-Eya2 blk	p53 reactivator	VP16 counter
CN=C1N[C@H](c2ccccc2)N(c2ccccc2)S1	·	10µM*	·	·	28.2µM*
COc1ccccc1N=Nc1[nH]c2ccc(C)cc2c1O	-11.8	32.3%	-14.5	?	4.5%
COC(=O)CCCSc1nccn1-c1ccccc1	-3.1	0.3%	-1.4	6.4%	-13.5%
Cc1cc(C)c(C(=O)CC(=O)c2ccccc2Cl)c(O)c1	5.0	2.24µM*	3.0	?	4.47µM*
CCN(CC)S(=O)(=O)c1ccc(C(=O)Nc2nnc(COC)o2)cc1	-19.5	3.55µM*	-15.8	-2.1%	15.8µM*
CCCc1cc(Nc2ccccc2OCC)n2ncnc2n1	-3.3	11.2µM*	-1.4	-6.1%	?
Cc1csc(NC(=O)CSc2nc3ccccc3s2)n1	-1.4	-29.2%	-4.2	9.4%	-13.5%
CCCc1c(C(=O)N/N=C/c2ccncc2)nnn1-c1nonc1N	·	24.0%	1.1	-1.6%	-4.1%
[O-]C(=C(C(=S)Nc1cccc2ccccc12)[n+]1ccccc1)c1ccc2c(c1)OCCO2	-23.9	·	-13.2	·	·
CCOC(=O)N/N=C\c1ccc([N+](=O)[O-])o1	9.8	-18.5%	0.0	3.6%	-6.8%
O=C(N/N=C/c1cccc(OCc2ccccc2)c1)c1ccc(Br)cc1	3.3	?	4.0	-6.9%	?
CN1/C(=C/C(=S)NC(=O)C2CCC2)C(C)(C)c2ccccc21	?	6.31µM*	?	-1.4%	12.6µM*
O=C(CSc1nnc(SCc2cccc3ccccc23)s1)N=Nc1c(O)[nH]c2ccccc12	·	7.7%	·	?	-0.2%
S=c1[nH]nc(-c2ccccc2Cl)n1/N=C/C=C/c1ccco1	-6.6	?	-8.2	4.2%	-16.3%
N#Cc1ccccc1NC(=O)CSc1nnc(-c2ccccc2O)n1-c1ccccc1	-11.4	12.6µM*	-4.6	-12.2%	?
O=C(CN1C(=O)c2ccccc2C1=O)Nc1cccc(Cl)c1	-2.9	6.7%	-8.0	1.3%	1.8%
Cc1cc(N/N=C/c2ccccc2F)nc(NCc2ccccc2)n1	0.9	2.9%	-6.8	2.1%	-11.5%
Cc1[nH]n2c(=O)c3c(nc2c1-c1ccccc1)CCCC3	-7.7	11.2µM*	-13.4	-5.6%	?
S=c1[nH]nc(COc2ccc3ccccc3c2)o1	0.7	?	6.1	22.4%	3.98µM*
CSc1cccc(NC(=S)Nc2cc(C)ccc2C)c1	-4.5	11.2µM*	-2.9	4.0%	?
O=C(Nc1ccccc1)c1cc(C2COCCN2C(=O)CCCc2ccccc2)on1 (configuration not stated)	4.6	·	1.6	·	·
